# Dicer processing: blocks human Dicer maturation of pre-miR-21 | Q9UPY3 | cat-ELCCA pre-miR-21 Dicer processing, chemiluminescence; hits give high values | z-score at 25 µM | hit rate 6% among 47,000; in the data active = z-score above about 3, passing the limit was not always enough;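 note: plate controls were vehicle for no effect and no enzyme for full effect; higher signal means more uncleaved substrate so more Dicer inhibition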
# * hit, by the source's call. Only a selection was taken, and hits are over-represented in it overall.
SMILES,Dicer processing
COC(=O)Cn1nnc2sc3c(c2c1=O)CCCC3,1.01
CCOc1ccc(C(Nc2cc(C)ccn2)c2ccc3cccnc3c2O)cc1OC (stereo unspecified),5.23*
Cc1c(C(=O)O)c2cc(NS(=O)(=O)N(C)C)ccc2n1S(=O)(=O)N(C)C,-1.3
COc1ccc(C2CC(=O)C3=C(C2)Nc2nc4ccccc4n2C3c2ccccc2)cc1OC (stereo unspecified),0.02
C=CCOc1c(Cl)cc(C2C(C#N)=C(N)Oc3cc(O)ccc32)cc1OC (stereo unspecified),-0.24
Nc1sccc1-c1nc2ccccc2s1,-4.06
CSc1sc(C(=O)NC(C)(C)C)c(-c2ccc(Cl)cc2)c1C#N,-3.18
COc1cccc(N2C(=O)C3C(C2=O)C2(C)c4ccccc4C3(C)c3ccccc32)c1 (stereo unspecified),0.96
Cc1ccc2oc(=O)n(CC(=O)O)c2c1,1.29
CCCc1cc2c(c(N)n1)c(=O)oc1ccccc12,-0.55
O=c1c(N2CCCCC2)c(N2CCCCC2)c1=O,7.35*
COC(=O)c1cc(OC)c(OC)cc1NC(=O)N1c2ccccc2Sc2ccccc21,1.22
COC(=O)COc1ccc2c(=O)c(Oc3ccc(F)cc3)c(C)oc2c1,0.1
COc1ccc(S(=O)(=O)N2CCCN(S(=O)(=O)c3ccc(OC)cc3C)CC2)c(C)c1,3.05*
CCOC(=O)c1c(NC(=O)Nc2cc(OC)ccc2Cl)sc2c1CCN(C)C2,3.43*
CCOc1ccc(C2Nc3ccc(C)cc3-c3cc(C)nn32)cc1 (stereo unspecified),1.47
CCc1ccc(CN(C(=O)c2oc3ccccc3c2C)C2CCS(=O)(=O)C2)cc1 (stereo unspecified),3.65*
C=CCc1c(C)nc(SC)nc1Nc1ccc(C(=O)OCC)cc1,-0.05
CCOC(=O)N1CCN(S(=O)(=O)c2ccc(Cl)cc2)CC1,2.87
COc1c(-c2ccccc2)oc2ccccc2c1=O,0.68
COc1ccc(O)c(C2=NN3C(C2)c2cc(Br)ccc2OC3c2ccncc2)c1 (stereo unspecified),13.1*
CCS(=O)(=O)n1nc(-c2ccccc2)nc1N,3.33*
Cc1cc(C)n(CC(O)Cn2c(C)c(C)c3ccccc32)n1 (stereo unspecified),0.55
O=C(Oc1ccc2occ([N+](=O)[O-])c2c1)c1ccc(C(F)(F)F)cc1,4.68*
CCOC(=O)c1sc(SC(C)C)c(C#N)c1-c1ccc(Cl)cc1,4.95*
SMILES,Dicer processing
COC(=O)c1cscc1Sc1ccc(Cl)cc1,-1.07
CCOC(=O)c1ccc(Oc2sccc2[N+](=O)[O-])cc1,3.43*
COC(=O)C1=C(C)Nc2[nH]c(=O)[nH]c(=O)c2C1c1ccc(Br)cc1 (stereo unspecified),1.18
O=C(CSc1nc2ccccc2nc1N1CCOCC1)NC1CCCC1,2.05
CN(CCc1ccccn1)S(=O)(=O)c1cccc(Cl)c1,0.44
Cc1ccc(Cn2ncc(Br)c2/C=N/NC(=S)NC(C)(C)C)cc1,-0.09
Cc1nnc(SCc2nc(-c3ccc(Cl)cc3)no2)n1-c1ccccc1,0.62
COc1ccc(C2Nc3c(C)cc(C)cc3-c3cc(C)nn32)c(OC)c1 (stereo unspecified),3.62*
O=C(CS(=O)(=O)c1ccc(C(F)(F)F)cn1)NNC(=O)NC(=O)c1ccccc1Cl,1.33
CCOC(=O)C(O)(c1ccc(N)c(C)c1)C(F)(F)F (stereo unspecified),-0.46
O=C(O)CCC(=O)NCc1ccccn1,0.01
Cc1ccc(OC2CCS(=O)(=O)C2)cc1 (stereo unspecified),0.65
CCn1c(=O)c2c(nc3n2CC(C)CN3c2ccc(Br)cc2)n(C)c1=O (stereo unspecified),0.55
COc1cc(-n2c(SCC(=O)c3ccc(Cl)cc3)nc3ccccc3c2=O)c(OC)cc1Cl,3.82*
CC1=C(C(=O)OCc2ccccc2)C(c2cccc(Cl)c2)C2=C(CCCC2=O)N1 (stereo unspecified),0.29
CCCCN1Cc2c(n(Cc3ccccc3)c3cc(-c4ccccc4)nn3c2=O)C1=O,-0.1
COc1ccc(-c2nn3c(Cc4ccccc4)nnc3s2)cc1,-0.45
CCCCCOC(=O)CCSc1n[nH]c(=O)[nH]c1=O,-0.19
CC(C)S(=O)(=O)c1csc(C(=O)O)c1N,-0.43
CCOC(=O)Cn1c(=O)n(-c2ccc(Cl)cc2)c(=O)c2cc(-c3ccccc3)sc21,0.05
CC(C)N1C(=O)C(O)(CC(=O)c2ccco2)c2ccccc21 (stereo unspecified),6.92*
O=C(O)c1cc2cc(Cc3cccnc3)ccc2o1,3.63*
COC(=O)C(C)Oc1ccc2c(=O)c(Oc3ccccc3Cl)coc2c1 (stereo unspecified),-0.38
O=S(=O)(NCc1ccccn1)c1cccc2ccccc12,-0.32
Cc1ccc2cc3c(=O)n(C)c4c(c(=O)n(C)c(=O)n4C)c3nc2c1,-1.13
SMILES,Dicer processing
CCOCCOC(=O)C(C)Oc1ccc2c(=O)c(Oc3cc(C)c(Cl)c(C)c3)coc2c1 (stereo unspecified),-0.19
CC(C)(C)OC(=O)NCCNC(=O)C1CCN(c2nccc(C(F)(F)F)n2)CC1,-1.01
O=C(C1=NNCC1c1ccccc1)c1ccccc1 (stereo unspecified),-0.12
O=C(Nc1ccccc1)Nc1cccc(NC(=O)Nc2ccccc2)c1F,-0.34
COc1ccc(-c2noc(-c3ccc(OC)c(OC)c3)n2)cc1OC,-0.23
Cc1ccc(CN2C(=O)C(O)(CC(=O)c3cccs3)c3cc(Cl)ccc32)cc1 (stereo unspecified),1.35
O=C(c1nn2c(c1Cl)NC(c1ccc(Br)cc1)CC2C(F)(F)F)N1CCOCC1 (stereo unspecified),3.68*
CCOc1cc(-c2cc(O)c3c(C)oc(C)c3c(=O)c2)ccc1O,0.83
CCOC(=O)CNC(=O)c1ccc([N+](=O)[O-])o1,2.58
CCOC(=O)c1cnc2c(c(C)nn2C)c1Sc1cccc(Cl)c1,-3.56
Cc1cc(C)nc(NC(=O)CN2C(=O)C3CCCCC3C2=O)n1 (stereo unspecified),1.6
Cc1ccc(S(=O)(=O)N/N=C/c2nccs2)cc1,-1.24
O=C(Nc1ccccc1)N(Cc1ccccc1)c1cccc2ccccc12,-2.83
COc1ccc(C2CC(=O)C3=C(C2)Nc2ccccc2NC3c2ccccc2OC(C)C)cc1OC (stereo unspecified),0
CC(=O)NCc1ccccc1S(=O)c1ccccc1C(=O)O (stereo unspecified),-1.21
CC1=C(C(=O)OCCOc2ccccc2)C(c2cccs2)C2=C(CC(c3cccs3)CC2=O)N1 (stereo unspecified),0.49
COc1ccc(-n2ccsc2=S)cc1,4.69*
CS(=O)(=O)c1ccc2sc(NC(=O)c3cc4ccccc4o3)nc2c1,-0.08
CC(C)(C)SC(=S)SCC(=O)c1ccc(Cl)cc1,-2.66
Cc1cc(Nc2ccccc2)c2ccccc2n1,1.49
O=c1oc(-c2cccc(Cl)c2)nc2ccccc12,0.1
Cc1ccc(C)c(NS(=O)(=O)c2ccc3c4c(cccc24)C(=O)S3)c1,3.73*
FC(F)(F)c1cnc(Sc2cccs2)c(Cl)c1,-2.15
Cc1ccc2c(c1)C(O)(CC(=O)c1ccc(C(C)C)cc1)C(=O)N2 (stereo unspecified),0.2
NC(=O)c1ccc2c(c1)C1C3CCC(C3)C1C(c1ccccc1)N2 (stereo unspecified),2.51
SMILES,Dicer processing
Cc1ccccc1OCc1nnc2c3cnn(Cc4ccccc4)c3ncn12,0.11
CC(C)N(Cc1ccc(N(C)C)cc1)C(=S)Nc1ccc(F)cc1,0.57
COc1ccc([N+](=O)[O-])c(OC)c1C(=O)Nc1ccc(F)c(Cl)c1,-0.3
CCC1CCCCN1Cc1c(C)[nH]c2c(C)c(C)ccc2c1=O (stereo unspecified),-0.13
Cn1nc(CC(=O)O)c2ccccc2c1=O,2.21
COC(=O)c1c(C)oc2cc(Br)c(OC(C)C(=O)OC)cc12 (stereo unspecified),2.34
O=C(NCC(c1ccccc1)c1c[nH]c2ccccc12)C(F)(F)F (stereo unspecified),-0.74
CCc1ccc2nc(Nc3nc(CSc4nnc(C)s4)cc(=O)[nH]3)nc(C)c2c1,3.07*
COc1cc2c(cc1OC)-c1c(C#N)c(-c3ccc(C)cc3)c(C(=O)c3cccs3)n1CC2,6.22*
COCCCN1C(=O)C(=O)/C(=C(\O)c2ccccc2)C12C(=O)N(C)c1ccccc12 (stereo unspecified),3.9*
CCOC(=O)c1cccc(CO/N=C(\C)c2ccc(Cl)c(Cl)c2)c1,-1.43
